# From PubChem BioAssay (EPA / NIEHS)
# Records with an inconclusive call do not appear. Calls of active or inactive are those of the source. The calls were made as follows, unless noted: active = hit-call score of the fitted dose curve at least 0.9, where 1 is the maximum; inconclusive = response in the unintended direction; inactive = score below 0.9.
# What was measured:
# [1] = biological target: human Peroxisome Proliferator-activated Receptor alpha (PPARa), PPARA (gene 5465) (UniProt Q07869); test: ATG_PPARa_TRANS: Attagene TRANS-FACTORIAL HepG2 Assay for human Peroxisome Proliferator-activated Receptor alpha (PPARa) (AID 2283001)
# Summary of the method: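 HepG2, transient MRTU transfection, 24 h treatment. RT-PCR → FAM labelling → capillary electrophoresis. Fit vs DMSO, positive direction.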
# [2] = biological target: human Peroxisome Proliferator-activated Receptor delta (PPARd), PPARD (gene 5467) (UniProt Q03181); test: ATG_PPARd_TRANS: Attagene TRANS-FACTORIAL HepG2 Assay for human Peroxisome Proliferator-activated Receptor delta (PPARd) (AID 2283002)
# Summary of the method: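 Fluorescence from capillary electrophoresis of labelled RT-PCR reporter fragments gives the signal; DMSO sets baseline. Cells: HepG2 transiently carrying GAL4-UAS reporter units plus chimeric nuclear receptor-Gal4 proteins, exposed to chemicals for 24 h.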
# [3] = biological target: Nuclear receptor subfamily 1 group I member 2 (Homo sapiens) (UniProt O75469); test: ATG_PXR_TRANS: Attagene TRANS-FACTORIAL HepG2 Assay for human Pregnane X Receptor (PXR) (AID 2283008)
# Summary of the method: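 HepG2 transfected (FuGene 6) with GAL4-UAS reporter units + PXR-Gal4 chimera; dosed 24 h. Total RNA → oligo(dT) RT → PCR → 6-FAM primer extension → HpaI cut → CE. Gain-of-signal vs DMSO.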
# [4] = biological target: Retinoic acid receptor RXR-alpha (Homo sapiens) (UniProt P19793); test: ATG_RXRa_TRANS: Attagene TRANS-FACTORIAL HepG2 Assay for human Retinoid X Receptor alpha (RXRa) (AID 2283012)
# Summary of the method: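 TRANS format reporting activity of exogenous RXRa-Gal4 chimera in transiently transfected HepG2, 24 h exposure. Reporter transcripts quantified by RT-PCR with capillary electrophoresis, with gain of signal scored relative to DMSO.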
# [5] = biological target: human RAR-related Orphan Receptor beta (RORb), RORB (gene 6096) (UniProt Q92753); test: ATG_RORb_TRANS: Attagene TRANS-FACTORIAL HepG2 Assay for human RAR-related Orphan Receptor beta (RORb) (AID 2283010)
# Summary of the method: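 Read-out is reporter mRNA induction, quantified by RT-PCR with fluorescent capillary electrophoresis, 24 h post-dose in transiently transfected HepG2 expressing exogenous NR-Gal4 chimera. Activity fitted upward versus DMSO.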
# [6] = biological target: human Thyroid Receptor alpha (THRa1), THRA (gene 7067) (UniProt P10827); test: ATG_THRa1_TRANS: Attagene TRANS-FACTORIAL HepG2 Assay for human Thyroid Receptor alpha (THRa1) (AID 2283014)
# Summary of the method: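 First, HepG2 cells receive multiple GAL4-UAS reporter units and the chimeric receptor. They are then dosed for 24 h, after which RNA is reverse-transcribed, amplified, labelled, HpaI-cut and sized by capillary electrophoresis; gain relative to DMSO is scored.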
# [7] = biological target: human RAR-related Orphan Receptor gamma (RORg), RORC (gene 6097) (UniProt P51449); test: ATG_RORg_TRANS: Attagene TRANS-FACTORIAL HepG2 Assay for human RAR-related Orphan Receptor gamma (RORg) (AID 2283011)
# Summary of the method: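 Activity is scored as increase in GAL4-UAS reporter mRNA over DMSO, detected by fluorescent RT-PCR and capillary electrophoresis in HepG2 cells transiently expressing a RORg-Gal4 chimera, 24 h after dosing.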
# [8] = biological target: human Retinoid X Receptor beta (RXRb), RXRB (gene 6257) (UniProt P28702); test: ATG_RXRb_TRANS: Attagene TRANS-FACTORIAL HepG2 Assay for human Retinoid X Receptor beta (RXRb) (AID 2283013)
# Summary of the method: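 Readout is reporter transcript induction after 24 h dosing. It is measured by RT-PCR of total RNA followed by fluorescent capillary electrophoresis. HepG2 liver cells carry transfected multiple reporter units driven by an exogenous RXRb-Gal4 fusion; activity is relative to DMSO.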
# [9] = biological target: human Retinoic Acid Receptor beta (RARb), RARB (gene 5915) (UniProt P10826); test: ATG_RARb_TRANS: Attagene TRANS-FACTORIAL HepG2 Assay for human Retinoic Acid Receptor beta (AID 2283004)
# Summary of the method: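 HepG2, transient MRTU transfection, NR–Gal4 chimera, 24 h treatment; RT-PCR plus CE fluorescence detection of reporter mRNA; gain of signal vs DMSO.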
# [10] = biological target: Retinoic acid receptor alpha (Homo sapiens) (UniProt P10276); test: ATG_RARa_TRANS: Attagene TRANS-FACTORIAL HepG2 Assay for human Retinoic Acid Receptor alpha (RARa) (AID 2283005)
# Summary of the method: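 HepG2 transiently transfected with multiplex GAL4-UAS reporter units including a human RARa–GAL4 chimera; 24 h compound exposure. Reporter mRNA quantified by RT-PCR, 6-FAM labeling and capillary electrophoresis; gain of signal versus DMSO.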
# [11] = biological target: Peroxisome proliferator-activated receptor gamma (Homo sapiens) (UniProt P37231); test: ATG_PPARg_TRANS: Attagene TRANS-FACTORIAL HepG2 Assay for human Peroxisome Proliferator-activated Receptor-gamma (PPARg) (AID 2283007)
# Summary of the method: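 Multiplexed reporter transcription units in HepG2, 24 h dosing, reporter transcripts quantified by fluorescent RT-PCR and capillary electrophoresis. Increase over DMSO scored.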
# [12] = biological target: human Retinoic Acid Receptor gamma (RARg), RARG (gene 5916) (UniProt P13631); test: ATG_RARg_TRANS: Attagene TRANS-FACTORIAL HepG2 Assay for human Retinoic Acid Receptor gamma (RARg) (AID 2283009)
# Summary of the method: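 Transactivation of exogenous RARg-Gal4 fusion measured as reporter transcript induction after 24 h in transfected HepG2 cells. RNA reverse-transcribed, amplified, fluorescently labeled and resolved by capillary electrophoresis; increase relative to DMSO.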
# [13] = read-out: Intercellular Adhesion Molecule 1 (ICAM1), ICAM1 (gene 3383); test: BSK_3C_ICAM1: BioMAP Diversity Plus: 3C Assay for Intercellular Adhesion Molecule 1 (ICAM1) Biomarker Activity (AID 2283003; active = hit-call score of the fitted dose curve at least 0.9, where 1 is the maximum; inactive = score below 0.9); conditions: primary human endothelial cells (HUVEC); actives raise or lower the signal
# Summary of the method: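 ELISA readout of ICAM1 in human umbilical vein endothelial cells in the 3C system, taken 24 h post-dose. Gain or loss of signal versus DMSO was fitted in both directions, with SRB total-protein staining run in parallel.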
# [14] = BSK_3C_Proliferation: Cell Proliferation Assessment in the BioMAP Diversity Plus: 3C Assay (AID 2283006; active = hit-call score of the fitted dose curve at least 0.9, where 1 is the maximum; inactive = score below 0.9); conditions: primary human endothelial cells (HUVEC)
# Summary of the method: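 Proliferation as total protein: sulforhodamine B (0.1%) stain of TCA-fixed subconfluent human umbilical vein endothelial cells, absorbance 560 nm, 48 h after dosing. Activity fitted in both directions against DMSO baseline.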
# [15] = read-out: E-selectin (Homo sapiens) (UniProt P16581); test: BSK_3C_Eselectin: BioMAP Diversity Plus: 3C Assay for Eselectin Biomarker Activity (AID 2283015; active = hit-call score of the fitted dose curve at least 0.9, where 1 is the maximum; inactive = score below 0.9;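 also: cell surface E-selectin protein quantified by ELISA 24 h after dosing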); conditions: primary human endothelial cells (HUVEC); actives raise or lower the signal
# Summary of the method: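 Human vascular endothelium from umbilical vein is exposed to test chemicals for 24 h. E-selectin levels are read by ELISA and compared with DMSO controls.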
# [16] = read-out: Interleukin-1 alpha (IL1a), IL1A (gene 3552); test: BSK_BE3C_IL1a: BioMAP Diversity Plus: BE3C Assay for Interleukin-1 alpha (IL1a) Biomarker Activity (AID 2283016; active = hit-call score of the fitted dose curve at least 0.9, where 1 is the maximum; inactive = score below 0.9); conditions: primary human bronchial epithelial cells; actives raise or lower the signal
# Summary of the method: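 IL-1a measured by ELISA after 24 h treatment of human primary bronchial epithelial cells, with gain or loss of signal fitted versus DMSO. Parallel cultures stained with SRB gauge overt cytotoxicity.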
# [17] = read-out: Monocyte Chemoattractant Protein-1 (MCP1), CCL2 (gene 6347); test: BSK_3C_MCP1: BioMAP Diversity Plus: 3C Assay for Monocyte Chemoattractant Protein-1 (MCP1) Biomarker Activity (AID 2283017; active = hit-call score of the fitted dose curve at least 0.9, where 1 is the maximum; inactive = score below 0.9); conditions: primary human endothelial cells (HUVEC); actives raise or lower the signal
# Summary of the method: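 Endothelial cells from human umbilical vein are dosed with chemical, cultured 24 h, then assayed for MCP-1 by ELISA; both increases and decreases are modelled against DMSO controls.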
# [18] = read-out: Monocyte Chemoattractant Protein-1 (MCP1), CCL2 (gene 6347); test: BSK_4H_MCP1: BioMAP Diversity Plus: 4H Assay for Monocyte Chemoattractant Protein-1 (MCP1) Biomarker Activity (AID 2283018; active = hit-call score of the fitted dose curve at least 0.9, where 1 is the maximum; inactive = score below 0.9); conditions: primary human endothelial cells (HUVEC); actives raise or lower the signal
# Summary of the method: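 ELISA of MCP-1 (CCL2) 24 h after chemical dosing of HUVEC in the BioMAP 4H system. Gain or loss versus DMSO fitted; parallel SRB staining (560 nm) tracked overt cytotoxicity.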
# [19] = read-out: Human Leukocyte Antigen - DR isotype (HLADR), HLA-DRA (gene 3122); test: BSK_3C_HLADR: BioMAP Diversity Plus: 3C Assay for Human Leukocyte Antigen - DR isotype (HLADR) Biomarker Activity (AID 2283019; active = hit-call score of the fitted dose curve at least 0.9, where 1 is the maximum; inactive = score below 0.9;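 also: ELISA of cell-surface HLA-DR on HUVEC 24 h after dosing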); conditions: primary human endothelial cells (HUVEC); actives raise or lower the signal
# Summary of the method: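 Endothelial cells from human umbilical vein are treated with test chemical; after 24 h, HLA-DR levels are measured by ELISA. Data are fitted in both directions using DMSO as the baseline.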
# [20] = read-out: Interleukin-8 (IL8), CXCL8 (gene 3576); test: BSK_3C_IL8: BioMAP Diversity Plus: 3C Assay for Interleukin-8 (IL8) Biomarker Activity (AID 2283020; active = hit-call score of the fitted dose curve at least 0.9, where 1 is the maximum; inactive = score below 0.9); conditions: primary human endothelial cells (HUVEC); actives raise or lower the signal
# Summary of the method: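 IL-8 was measured by ELISA in HUVEC cultures 24 h after chemical dosing, with gain or loss of signal fitted relative to DMSO. Parallel SRB total-protein staining tracked overt cytotoxicity.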
# Sequence of human Retinoic Acid Receptor gamma (RARg), RARG (gene 5916) (P13631 whole entry, looked up, the tested form may be a part): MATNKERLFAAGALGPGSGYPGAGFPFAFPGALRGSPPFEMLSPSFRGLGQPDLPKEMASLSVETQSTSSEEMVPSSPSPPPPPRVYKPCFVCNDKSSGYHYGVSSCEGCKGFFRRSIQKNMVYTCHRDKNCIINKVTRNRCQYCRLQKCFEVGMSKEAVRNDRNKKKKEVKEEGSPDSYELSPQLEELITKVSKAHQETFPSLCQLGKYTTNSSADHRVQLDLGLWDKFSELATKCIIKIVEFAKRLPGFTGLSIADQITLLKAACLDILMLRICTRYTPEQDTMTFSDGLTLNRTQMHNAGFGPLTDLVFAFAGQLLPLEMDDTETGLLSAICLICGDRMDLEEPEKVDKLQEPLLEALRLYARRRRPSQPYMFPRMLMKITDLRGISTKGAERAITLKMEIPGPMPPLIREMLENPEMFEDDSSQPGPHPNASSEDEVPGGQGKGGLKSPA
# Sequence of Nuclear receptor subfamily 1 group I member 2 (Homo sapiens) (O75469 whole entry, looked up, the tested form may be a part): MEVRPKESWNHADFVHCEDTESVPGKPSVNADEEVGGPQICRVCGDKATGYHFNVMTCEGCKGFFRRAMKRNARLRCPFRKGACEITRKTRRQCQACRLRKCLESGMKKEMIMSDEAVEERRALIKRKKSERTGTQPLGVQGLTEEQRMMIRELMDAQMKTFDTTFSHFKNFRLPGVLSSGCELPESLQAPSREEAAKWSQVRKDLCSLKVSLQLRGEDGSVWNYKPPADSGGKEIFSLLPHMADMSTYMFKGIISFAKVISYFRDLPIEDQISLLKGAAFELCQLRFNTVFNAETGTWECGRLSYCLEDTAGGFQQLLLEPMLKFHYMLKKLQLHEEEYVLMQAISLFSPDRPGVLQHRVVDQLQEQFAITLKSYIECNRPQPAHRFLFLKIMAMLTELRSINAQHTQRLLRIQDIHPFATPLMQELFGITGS
# Sequence of Peroxisome proliferator-activated receptor gamma (Homo sapiens) (P37231 whole entry, looked up): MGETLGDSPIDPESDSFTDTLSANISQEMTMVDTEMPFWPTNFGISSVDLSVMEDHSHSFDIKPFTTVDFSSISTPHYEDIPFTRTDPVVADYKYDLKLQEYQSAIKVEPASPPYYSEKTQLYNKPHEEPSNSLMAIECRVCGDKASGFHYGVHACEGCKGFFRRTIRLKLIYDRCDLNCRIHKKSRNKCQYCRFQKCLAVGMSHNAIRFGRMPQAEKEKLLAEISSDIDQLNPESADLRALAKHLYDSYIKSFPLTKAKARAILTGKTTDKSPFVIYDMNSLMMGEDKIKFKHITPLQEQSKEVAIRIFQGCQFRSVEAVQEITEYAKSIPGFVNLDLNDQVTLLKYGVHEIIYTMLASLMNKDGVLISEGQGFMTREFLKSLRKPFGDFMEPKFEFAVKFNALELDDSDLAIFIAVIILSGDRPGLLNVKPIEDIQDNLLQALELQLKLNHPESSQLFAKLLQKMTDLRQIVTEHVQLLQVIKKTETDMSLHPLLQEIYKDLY
# Sequence of human Peroxisome Proliferator-activated Receptor delta (PPARd), PPARD (gene 5467) (Q03181 whole entry, looked up, the tested form may be a part): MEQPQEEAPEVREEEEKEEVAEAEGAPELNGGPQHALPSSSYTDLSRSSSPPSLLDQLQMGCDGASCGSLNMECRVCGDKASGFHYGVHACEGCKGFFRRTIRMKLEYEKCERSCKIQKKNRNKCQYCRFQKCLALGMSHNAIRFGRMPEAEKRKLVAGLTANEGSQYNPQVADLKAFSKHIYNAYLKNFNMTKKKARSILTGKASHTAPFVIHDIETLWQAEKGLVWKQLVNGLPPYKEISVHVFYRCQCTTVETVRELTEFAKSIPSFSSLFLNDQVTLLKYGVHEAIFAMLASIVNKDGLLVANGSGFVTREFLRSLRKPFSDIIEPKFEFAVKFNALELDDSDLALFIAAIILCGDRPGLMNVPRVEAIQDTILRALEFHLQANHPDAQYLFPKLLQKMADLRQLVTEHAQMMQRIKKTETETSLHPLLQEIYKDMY
# Sequence of human Thyroid Receptor alpha (THRa1), THRA (gene 7067) (P10827 whole entry, looked up, the tested form may be a part): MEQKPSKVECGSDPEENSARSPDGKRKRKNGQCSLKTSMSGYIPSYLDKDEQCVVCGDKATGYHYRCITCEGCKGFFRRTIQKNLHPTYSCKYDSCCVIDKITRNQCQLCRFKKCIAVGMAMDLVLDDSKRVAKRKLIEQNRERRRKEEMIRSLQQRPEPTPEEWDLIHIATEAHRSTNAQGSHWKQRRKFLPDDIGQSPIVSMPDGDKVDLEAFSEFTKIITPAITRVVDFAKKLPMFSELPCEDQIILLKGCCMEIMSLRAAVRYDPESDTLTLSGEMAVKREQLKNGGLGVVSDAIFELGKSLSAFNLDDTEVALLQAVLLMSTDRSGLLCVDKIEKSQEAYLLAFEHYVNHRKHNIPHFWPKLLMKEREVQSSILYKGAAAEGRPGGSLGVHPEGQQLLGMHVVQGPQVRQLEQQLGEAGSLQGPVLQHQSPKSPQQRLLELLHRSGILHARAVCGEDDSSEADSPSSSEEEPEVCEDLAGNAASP
# Sequence of Retinoic acid receptor RXR-alpha (Homo sapiens) (P19793 whole entry, looked up, the tested form may be a part): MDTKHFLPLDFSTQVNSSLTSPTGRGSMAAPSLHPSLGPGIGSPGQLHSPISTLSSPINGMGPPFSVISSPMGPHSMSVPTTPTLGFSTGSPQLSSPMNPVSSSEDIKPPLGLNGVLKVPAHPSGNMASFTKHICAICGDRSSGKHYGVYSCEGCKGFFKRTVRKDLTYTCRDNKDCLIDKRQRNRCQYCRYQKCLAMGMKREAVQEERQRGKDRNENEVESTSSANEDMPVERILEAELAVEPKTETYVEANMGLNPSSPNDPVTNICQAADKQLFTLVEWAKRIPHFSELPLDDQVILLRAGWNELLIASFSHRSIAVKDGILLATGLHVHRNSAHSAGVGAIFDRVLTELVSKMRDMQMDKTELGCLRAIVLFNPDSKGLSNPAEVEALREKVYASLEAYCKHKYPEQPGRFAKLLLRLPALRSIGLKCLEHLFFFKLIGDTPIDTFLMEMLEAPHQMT
# Sequence of human RAR-related Orphan Receptor gamma (RORg), RORC (gene 6097) (P51449 whole entry, looked up, the tested form may be a part): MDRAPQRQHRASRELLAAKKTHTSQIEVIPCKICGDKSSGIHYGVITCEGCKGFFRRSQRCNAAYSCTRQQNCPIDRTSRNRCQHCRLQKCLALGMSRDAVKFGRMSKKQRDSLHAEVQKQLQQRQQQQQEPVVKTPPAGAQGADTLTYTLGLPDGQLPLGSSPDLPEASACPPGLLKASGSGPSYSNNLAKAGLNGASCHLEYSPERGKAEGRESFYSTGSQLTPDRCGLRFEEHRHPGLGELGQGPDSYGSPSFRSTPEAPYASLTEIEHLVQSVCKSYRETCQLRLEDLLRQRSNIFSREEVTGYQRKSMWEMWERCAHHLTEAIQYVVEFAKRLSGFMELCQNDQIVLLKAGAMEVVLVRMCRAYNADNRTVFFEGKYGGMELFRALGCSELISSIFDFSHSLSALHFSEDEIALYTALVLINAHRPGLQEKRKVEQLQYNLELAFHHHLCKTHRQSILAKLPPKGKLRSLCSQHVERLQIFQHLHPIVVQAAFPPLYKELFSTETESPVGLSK
# Sequence of human RAR-related Orphan Receptor beta (RORb), RORB (gene 6096) (Q92753 whole entry, looked up, the tested form may be a part): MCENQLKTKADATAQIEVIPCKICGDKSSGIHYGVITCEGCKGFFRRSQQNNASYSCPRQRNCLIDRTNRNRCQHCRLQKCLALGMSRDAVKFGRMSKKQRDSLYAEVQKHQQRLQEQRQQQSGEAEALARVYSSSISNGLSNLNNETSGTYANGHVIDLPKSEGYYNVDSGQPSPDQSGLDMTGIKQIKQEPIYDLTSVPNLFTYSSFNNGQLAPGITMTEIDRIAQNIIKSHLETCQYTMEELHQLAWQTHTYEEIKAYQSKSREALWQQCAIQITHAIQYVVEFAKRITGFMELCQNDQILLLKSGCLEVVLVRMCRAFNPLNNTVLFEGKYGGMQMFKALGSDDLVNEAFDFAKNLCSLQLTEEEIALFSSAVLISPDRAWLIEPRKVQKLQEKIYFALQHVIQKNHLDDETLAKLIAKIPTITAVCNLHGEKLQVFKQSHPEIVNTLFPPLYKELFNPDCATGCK
# Sequence of human Peroxisome Proliferator-activated Receptor alpha (PPARa), PPARA (gene 5465) (Q07869 whole entry, looked up): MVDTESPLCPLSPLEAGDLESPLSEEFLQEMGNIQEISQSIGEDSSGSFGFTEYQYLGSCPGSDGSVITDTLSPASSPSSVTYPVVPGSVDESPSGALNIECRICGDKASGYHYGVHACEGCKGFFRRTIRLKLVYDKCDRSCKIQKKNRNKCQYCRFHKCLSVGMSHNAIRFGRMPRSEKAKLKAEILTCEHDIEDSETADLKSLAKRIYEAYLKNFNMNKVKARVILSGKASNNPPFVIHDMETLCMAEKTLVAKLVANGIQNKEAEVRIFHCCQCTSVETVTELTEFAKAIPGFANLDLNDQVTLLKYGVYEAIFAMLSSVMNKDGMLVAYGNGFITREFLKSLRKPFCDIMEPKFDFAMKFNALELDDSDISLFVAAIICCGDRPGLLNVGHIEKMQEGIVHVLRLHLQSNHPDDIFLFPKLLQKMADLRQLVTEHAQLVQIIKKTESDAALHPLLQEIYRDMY
# Sequence of Retinoic acid receptor alpha (Homo sapiens) (P10276 whole entry, looked up, the tested form may be a part): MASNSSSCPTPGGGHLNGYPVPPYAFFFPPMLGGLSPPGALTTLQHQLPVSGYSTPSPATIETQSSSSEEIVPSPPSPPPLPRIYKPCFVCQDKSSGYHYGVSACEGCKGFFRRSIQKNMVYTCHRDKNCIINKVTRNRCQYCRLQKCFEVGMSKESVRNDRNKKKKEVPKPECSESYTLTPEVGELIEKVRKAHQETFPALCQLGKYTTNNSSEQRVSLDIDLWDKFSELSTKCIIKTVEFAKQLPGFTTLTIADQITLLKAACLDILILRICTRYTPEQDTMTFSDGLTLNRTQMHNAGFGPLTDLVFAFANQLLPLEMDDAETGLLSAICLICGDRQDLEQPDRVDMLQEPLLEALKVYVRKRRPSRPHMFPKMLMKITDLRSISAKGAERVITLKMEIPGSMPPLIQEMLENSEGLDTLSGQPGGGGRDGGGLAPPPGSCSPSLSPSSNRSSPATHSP
compound,measurement,setting,value
NC(=O)c1ccccc1O,outcome,[1],inactive
same,outcome,[2],inactive
same,outcome,[3],inactive
same,outcome,[4],inactive
CC(C)COC(=O)C=Cc1ccccc1,outcome,[1],inactive
same,outcome,[2],inactive
same,outcome,[5],inactive
same,outcome,[4],inactive
same,outcome,[6],inactive
OCCNCc1ccccc1,outcome,[1],inactive
same,outcome,[2],inactive
same,outcome,[5],inactive
same,outcome,[7],inactive
same,outcome,[4],inactive
O=[N+]([O-])c1ccc(CO)cc1,outcome,[1],inactive
same,outcome,[2],inactive
same,outcome,[3],inactive
same,outcome,[5],inactive
same,outcome,[4],inactive
same,outcome,[8],inactive
same,outcome,[6],inactive
CCCCCCCC[N+](C)(CCCCCCCC)CCCCCCCC,outcome,[1],inactive
same,outcome,[9],inactive
same,outcome,[10],inactive
same,outcome,[11],inactive
same,outcome,[12],inactive
same,outcome,[6],inactive
COc1ccc2nc(N)sc2c1,outcome,[1],inactive
same,outcome,[13],inactive
same,outcome,[14],inactive
same,outcome,[11],inactive
same,outcome,[12],inactive
same,outcome,[5],inactive
same,outcome,[7],inactive
same,outcome,[4],inactive
same,outcome,[15],inactive
same,outcome,[16],inactive
same,outcome,[17],inactive
same,outcome,[18],inactive
same,outcome,[19],inactive
same,outcome,[20],inactive
CC1=NC(C)OC1C (configuration not stated),outcome,[1],inactive
same,outcome,[9],inactive
same,outcome,[10],inactive
same,outcome,[11],inactive
same,AC50,[3],19.8 µM (active)
same,outcome,[4],inactive
CCCCCCCOC(=O)CCC,outcome,[1],inactive
same,outcome,[2],inactive
same,outcome,[12],inactive
same,outcome,[5],inactive
same,outcome,[6],inactive
C[C@]12C=CC(=O)C=C1CC[C@@H]1[C@@H]2[C@@H](O)C[C@@]2(C)[C@H]1CC[C@]2(O)C(=O)CO,outcome,[1],inactive
same,outcome,[2],inactive
same,outcome,[5],inactive
same,outcome,[7],inactive
same,outcome,[4],inactive
